Results reported in PubChem BioAssay AID1619 (SRMLSC, 2009).
Hit rate of the full screen: of about 220,000 compounds, about 830 (0.38%) were called active.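 How the source made its calls: active means compound inhibiting the enzyme by more than half at any dose during confirmatory dose-response retesting; inconclusive means strong single-dose inhibitors picked by rank but not retested; inactive means the rest.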 Not all results are given here. Entries with a potency or affinity are not part of this list.

molecular target: Leucine aminopeptidase (Plasmodium falciparum (isolate 3D7)) (UniProt Q8IL11); assay: P. falciparum M17LAP inhibitors, primary screen, biochemical, fluorogenic H-Leu-NHMec substrate, 1536-well (AID 1619); settings: recombinant M17LAP, H-Leu-NHMec fluorogenic kinetic assay; at 30 µM; hits give high values;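 further: plate controls were full reaction with DMSO carrier for no effect and no enzyme background for full effect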
Sequence (Q8IL11 whole entry, looked up): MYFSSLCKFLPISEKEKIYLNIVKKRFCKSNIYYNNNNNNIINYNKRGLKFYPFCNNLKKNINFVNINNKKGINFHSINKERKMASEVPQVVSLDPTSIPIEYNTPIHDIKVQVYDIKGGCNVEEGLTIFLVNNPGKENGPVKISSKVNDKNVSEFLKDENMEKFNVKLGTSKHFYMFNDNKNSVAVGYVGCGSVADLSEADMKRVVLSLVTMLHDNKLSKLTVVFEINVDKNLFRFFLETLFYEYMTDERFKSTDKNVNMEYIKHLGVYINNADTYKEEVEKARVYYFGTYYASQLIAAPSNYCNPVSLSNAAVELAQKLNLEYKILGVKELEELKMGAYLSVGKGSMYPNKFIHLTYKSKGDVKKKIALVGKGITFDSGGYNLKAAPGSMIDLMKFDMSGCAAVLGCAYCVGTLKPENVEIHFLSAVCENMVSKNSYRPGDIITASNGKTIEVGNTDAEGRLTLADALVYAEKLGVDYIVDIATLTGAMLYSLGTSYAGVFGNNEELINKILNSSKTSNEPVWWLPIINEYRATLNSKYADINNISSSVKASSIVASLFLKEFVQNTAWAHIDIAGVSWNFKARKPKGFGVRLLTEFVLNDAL

inhibition, inactive:
O=C(c1cc(-c2ccc(F)cc2)on1)N1CCCc2ccccc21 1.4%
CCCCOCCCNC(=O)C1CCCCC1 -2.13%
C=CCn1cnc2c(nnn2-c2ccc(Cl)cc2)c1=O 1.25%
CCCCc1ccc(NC(=O)CC(C)=O)cc1 7.92%
Cc1c(Cl)cccc1NC(=O)CSC(N)=O 3.23%
Cc1c(Cl)cccc1NC(=O)CSCC(N)=O -1.74%
O=C(CSCc1cc(=O)[nH][nH]1)Nc1ccc(F)cc1 5.96%
O=C(Nc1ccc(F)cc1F)N1CCC(c2nc3ccccc3o2)CC1 2.14%
CCOCCCn1c(=S)[nH]c2cc(C(=O)NCC(OC)OC)ccc2c1=O 1.45%
Cc1cc(OCC(=O)N2CCOCC2)ccc1NC(=O)C1CCCCC1 5.24%
O=C(OCC(=O)N1CCN(C(=O)c2ccco2)CC1)c1ccccc1OCc1ccccc1 7.24%
NC(=O)COC(=O)c1ccccc1OCc1ccccc1 13.1%
CC(c1ccccc1)n1c(-c2cccs2)nc2c(c(=O)c3ccccc3n2C)c1=O (configuration not stated) 7.83%
CCOc1ccc(C(C(=O)Nc2ccc(F)cc2)N(C(=O)Cn2nnc3ccccc32)C2CC2)cc1 (configuration not stated) 6.8%
CC1CCC2(CC1)NC(=O)N(CC(=O)Nc1ccc3c(c1)CCC3)C2=O (configuration not stated) -3.16%
CC1CCCCC12NC(=O)N(CC(=O)Nc1ccc(N3CCOCC3)cc1)C2=O (configuration not stated) 22%
O=C(CN1C(=O)C2C3C=CC(C3)C2C1=O)Nc1ccc(F)cc1 (configuration not stated) -2.69%
O=C(CN1CCCCC1)Nc1ccc(N2CCCCCC2)cc1 43.3%
O=C(CCN1C(=O)C2C3C=CC(C3)C2C1=O)Nc1ccc2c(c1)OCO2 (configuration not stated) -8.11%
CC1CCC2(CC1)NC(=O)N(CC(=O)NC(=O)Nc1ccc3c(c1)OCCO3)C2=O (configuration not stated) 2.34%
O=C(CN1C(=O)NC2(CCCCC2)C1=O)Nc1ccc(N2CCOCC2)cc1 29.2%
CC1CCCCN1CC(=O)Nc1ccc(N2CCCCCC2)cc1 (configuration not stated) 37.6%
Cc1cccn2cc(CCNS(=O)(=O)c3cccc([N+](=O)[O-])c3)nc12 -1.3%
COCCn1c(N)c(N(Cc2ccccc2)C(=O)c2ccc(C#N)cc2)c(=O)[nH]c1=O 1.64%
Cc1nn(C)c(Cl)c1C(=O)NC(C(=O)O)c1ccccc1 (configuration not stated) -0.49%
O=C(O)CSc1nc2ccccc2n1-c1ccccc1 6.57%
C/C=C/Cn1c(Br)nc2c1c(=O)[nH]c(=O)n2C 6.95%
O=C1c2ccccc2-c2cccc(C(=O)N3CCN(C(=O)c4ccccc4)CC3)c21 2.37%
CC1=C(C(=O)N2CCOCC2)C(c2ccc(Br)cc2)NC(=S)N1c1ccccc1 (configuration not stated) 1.22%
Nc1nonc1C(=Nc1ccc(Br)cc1)NO -2.77%
COc1ccc(NC(=S)N(Cc2ccc(C)cc2)Cc2ccccn2)cc1 4.2%
COc1ccc(-c2cc(C(F)(F)F)n3nc(C(=O)O)nc3n2)cc1 42.7%
NC(=O)CSc1nccn1Cc1ccc(Cl)cc1 -2.93%
CCN(c1ccc(NC(=O)COC(=O)c2cccs2)cc1)C(C)C 38.8%
O=C(COC(=O)c1cccs1)Nc1ccccc1 4.15%
CNC(=S)N1N=C(c2ccc(C)cc2)CC1c1ccc(Cl)cc1 (configuration not stated) 5.37%
CCOc1[nH]n(-c2ccccc2)c(=O)c1C=Nc1ccc(F)cc1F 2.5%
CCOC(=O)N1CCN(C(=O)/C(=C/c2cccs2)NC(=O)c2cccs2)CC1 16.7%
CCn1c(=S)[nH]c2sc3c(c2c1=O)CCCCC3 3.46%
O=c1c2c3c(sc2[nH]c(=S)n1Cc1ccco1)CCC3 -4.17%
O=C(COC(=O)c1ccccc1OCc1ccc(Cl)cc1)NC1CC1 -0.6%
O=C(O)c1sccc1OCc1ccccc1 -1.01%
Cc1ccc(COc2ccsc2C(=O)O)cc1 -3.31%
COc1ccc(C(=O)CSc2n[nH]c(-c3ccncc3)n2)cc1[N+](=O)[O-] -7.99%
O=c1cc2c(=O)oc3cc(O)c(O)oc3c2c(O)c1O 33%
Cc1c(Br)c(=O)oc2c(Br)c(O)c(O)cc12 45.5%
Cc1ccc(C)c(NC(=O)CSc2nnc(-c3ccco3)o2)c1 1.4%
Cc1cccc(Nc2nnc(SC/C(O)=C(\C#N)c3nc4ccccc4[nH]3)s2)c1 19.5%
Cc1cccc(Nc2nnc(SC/C(O)=C(\C#N)c3nc4ccccc4[nH]3)s2)c1C -9.64%
COc1ccc(S(=O)(=O)N2CCOC2CNC(=O)C(=O)NCc2cccnc2)cc1C (configuration not stated) 10.8%
CN(C)Cc1nc2c(c(=O)[nH]1)C(C)(C)Cc1ccccc1-2 -7.27%
CCn1c(=S)[nH]c2c(c1=O)C(C)(C)Cc1ccccc1-2 -1.93%
Cc1ccc(S(=O)(=O)c2nc(C)c3c(n2)CCC3)cc1 -1.17%
CCOC(=O)c1cnc(SCC(=O)Nc2cc(C(F)(F)F)ccc2N2CCOCC2)nc1N -15.2%
CC(=O)/C(C#N)=C1\NC(=O)C(Cc2cc(Cl)ccc2Cl)S1 (configuration not stated) 45.6%
CC(=O)/C(C#N)=C1\NC(=O)C(Cc2ccccc2C)S1 (configuration not stated) 23.4%
COCCCn1c(SCc2cc(=O)[nH]c3ccccc23)nnc1-c1ccco1 -2.38%
COCCSc1nnc(NC(=O)C2CC(=O)N(c3ccc(C)cc3)C2)s1 (configuration not stated) 1.69%
O=C1C2CC=CCC2C(=O)N1c1cccc(OS(=O)(=O)c2ccc3ccccc3c2)c1 (configuration not stated) 6.42%
CC(=O)Nc1ccc(S(=O)(=O)Oc2cccc(N3C(=O)C4CC=CCC4C3=O)c2)cc1 (configuration not stated) 15.9%
CCOc1ccc(NC(=S)NNC(=S)Nc2cccc(C(F)(F)F)c2)cc1 -5.94%
O=C(NCc1ccco1)c1cc(-c2ccccn2)nc2ccccc12 6.45%
O=C(O)c1ccccc1Nc1ccc(OC(F)F)cc1 18.9%
COc1ccc(NC(=S)NNc2ccc([N+](=O)[O-])cc2S(=O)(=O)Nc2ccc(C)cc2C)cc1 4.17%
Cc1ccc(S(=O)(=O)Nc2ccccc2C(=O)OC(C)C(=O)Nc2ccc3ccccc3c2)cc1[N+](=O)[O-] (configuration not stated) -9.25%
COc1ccc(NC(=O)c2ccccc2NS(=O)(=O)c2ccc(C)cc2)c([N+](=O)[O-])c1 2.55%
Cc1ccc(NC(=O)C(C)[n+]2ccccc2)cc1[N+](=O)[O-] (configuration not stated) -17.4%
CCOC(=O)c1nn(-c2ccc(Br)cc2)cc1C(=O)c1cccc2ccccc12 2.03%
O=c1c(Cl)c(NCc2ccc(F)cc2Cl)cnn1C12CC3CC(CC(C3)C1)C2 -15.2%
O=c1c(Cl)c(NCc2ccc(F)cc2)cnn1C12CC3CC(CC(C3)C1)C2 18.3%
O=C(O)C12CC3CC(C1)CC(n1ncc(NCc4ccco4)c(Cl)c1=O)(C3)C2 1.68%
O=C(O)Cc1ccc(Nc2cnn(C34CC5CC(CC(CC(=O)O)(C5)C3)C4)c(=O)c2Cl)cc1 23.1%
O=C(O)CC12CC3CC(C1)CC(n1ncc(NCc4ccccc4)c(Cl)c1=O)(C3)C2 8.41%
O=c1c(Cl)c(NCc2ccccc2)cnn1C12CC3CC(CC(C3)C1)C2 -15.7%
O=C(O)CC12CC3CC(C1)CC(n1ncc(NCc4ccco4)c(Cl)c1=O)(C3)C2 7.19%
O=C(O)CC12CC3CC(C1)CC(n1ncc(NCc4ccccc4Cl)c(Cl)c1=O)(C3)C2 23.6%
COc1ccccc1N1CCN(C(=O)COc2ccc(Cl)cc2Br)CC1 1.89%
CCOC(=O)C1CCN(C(=O)Nc2ccc(OC(F)(F)F)cc2)CC1 7.03%
O=C(c1cc2cccc([N+](=O)[O-])c2oc1=O)N1CCOCC1 14.7%
CCOC(=O)c1c(C)[nH]c(C)c1C(=O)COC(=O)/C=C/c1cccc(C(F)(F)F)c1 -1.01%
Cc1cc(C)c(OC2(c3ccccc3)OC(=O)c3ccccc32)c(C)c1 (configuration not stated) -10.6%
Cc1ccccc1/C=N/N=C1/NC(=O)CCS1 23.8%
CN1CCC(=NNC(=O)C(=O)Nc2ccc(F)cc2)CC1 13.2%
COc1cccc(CNC(=O)CCNS(=O)(=O)c2cccc3nsnc23)c1 -1.94%
Cn1cccc1Cc1nnc(SCC(=O)N2CCc3ccccc32)n1CCc1ccccc1 36.6%
O=C(N/N=C/c1cccc([N+](=O)[O-])c1)c1cc(-c2ccc3c4c(cccc24)CC3)n[nH]1 -2.54%
O=C(N/N=C/c1ccccc1C(=O)O)c1cc(-c2ccc3c4c(cccc24)CC3)n[nH]1 91.8%
CC(C)=CC(=O)Nc1ccc(OCc2ccccc2)cc1 2.98%
O=C(NCC1CCCO1)/C(=C\c1cccc([N+](=O)[O-])c1)NC(=O)c1ccccc1 (configuration not stated) -4.67%
O=C(O)Cn1c(=O)cnc2ccccc21 -13.7%
CC(C)C1N=C2c3ccccc3N=C(SCC#N)N2C1=O (configuration not stated) -5.52%
CC(C)C1N=C2c3ccccc3N=C(SCC(=O)NCCc3ccc(S(N)(=O)=O)cc3)N2C1=O (configuration not stated) -29.1%
